Outcome and AC50 data for ten compounds are collected here from PubChem BioAssay (EPA / NIEHS).

The target of assay [1] is Estrogen receptor (Homo sapiens) (UniProt P03372). The assay can be described thus: CCTE_Deisenroth_AIME_384WELL_LUC_Inactive: CCTE's 384-well Estrogen Receptor Transactivation Assay without AIME metabolic competence (ERTA luciferase; metabolism negative), Deisenroth Lab (AID 2284038; active = hit-call score of the fitted dose curve at least 0.9, where 1 is the maximum;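 note: hits raise estrogen receptor luciferase signal so potencies reflect agonists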). Summed up:
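Metabolism-negative mode: chemicals (10-point, 0.002–200 uM) held 2 h with alginate-water microspheres, then conditioned medium applied to VM7Luc4E2 cells for 24 h. Luciferase induction referenced to 17beta-estradiol.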

The nature of assay [2]: CCTE_Deisenroth_AIME_384WELL_CTox_Inactive: Cytotoxicity Assessment (CTOX) in CCTE's 384-well Estrogen Receptor Transactivation Assay without AIME metabolic competence (metabolism negative), Deisenroth Lab (AID 2284039; active = hit-call score of the fitted dose curve at least 0.9, where 1 is the maximum;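 note: cell viability via live-cell protease substrate cleaved to fluorescent probe; loss of fluorescence signal means loss of viability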). An outline of the steps: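 VM7Luc4E2 human breast cells received conditioned medium from a 2 h incubation of chemical with alginate-water microspheres (no S9), then were exposed 24 h. Viability was read as protease-substrate cleavage to a fluorescent probe; loss of signal was fitted bidirectionally over 0.002–200 uM.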

Assay [3] has as its target Estrogen receptor (Homo sapiens) (UniProt P03372). The assay can be described thus: CCTE_Deisenroth_AIME_384WELL_LUC_Shift: CCTE's 384-well Estrogen Receptor Transactivation Assay with AIME metabolic competence data shift (ERTA luciferase; difference in metabolism positive and negative), Deisenroth Lab (AID 2284041).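 Note: shift is response with S9 minus without S9 so positive means metabolism raised ER signal.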 Summed up: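 Chemicals (0.002–200 uM, 10 points) pre-incubated 2 h with alginate-encapsulated induced male Sprague Dawley rat liver S9 or S9-free, then medium applied 24 h to VM7Luc4E2 cells; luciferase. Endpoint is per-concentration difference, S9-positive minus negative.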

In assay [4] the test system is DIO2 (gene 1734). Nature of the assay: CCTE_GLTED_hDIO2: CCTE's human Deiodinase 2 (DIO2) Inhibition Assay, Great Lakes Toxicology and Ecology Division (GLTED) Lab (AID 2284050; active = hit-call score of the fitted dose curve at least 0.9, where 1 is the maximum). An outline of the steps: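 Cell-free human DIO2 incubated 3 h with chemical; liberated iodide quantified by Sandell-Kolthoff absorbance. Triplicate plates; loss of signal fitted vs DMSO.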

The subject of assay [5] is DIO3 (gene 1735). The assay can be described thus: CCTE_GLTED_hDIO3: CCTE's human Deiodinase 3 (DIO3) Inhibition Assay, Great Lakes Toxicology and Ecology Division (GLTED) Lab (AID 2284055; active = hit-call score of the fitted dose curve at least 0.9, where 1 is the maximum;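 for AC50: potency is for inhibition seen as loss of released iodide signal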). Summed up:
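Human DIO3 from an adenovirus expression system is incubated 3 h with test chemical. Released iodide is quantified by Sandell-Kolthoff absorbance, in triplicate plates. Loss of signal is fitted relative to DMSO.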

Assay [6] is described as follows: CCTE_Shafer_MEA_dev_firing_rate_mean: CCTE's Neural Network Formation Assay for Mean Firing Rate, Shafer Lab (AID 2284031).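 For AC50: curve fitted for loss of firing so AC50 reflects decreased mean firing rate.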 Summed up:
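Primary rat cortical neurons on 48-well MEA plates, exposed from plating day 0 with dosing renewed on DIV 5 and 9. Mean well firing rate over active electrodes, recorded days 5, 7, 9, 12, summarised as trapezoidal AUC.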

The nature of assay [7]: CCTE_Shafer_MEA_dev_per_burst_spike_percent: CCTE's Neural Network Formation Assay for Percent of Spikes in a Burst, Shafer Lab (AID 2284032).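 For AC50: fitted as a decrease in burst spike percentage below DMSO baseline.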 An outline of the steps:
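Rat primary cortical neurons on 16-electrode MEA wells, dosed from plating day 0 for 12 days with renewal on DIV 5 and 9; spikes-in-bursts percentage averaged over bursting electrodes, collapsed as AUC across days 5, 7, 9, 12; loss direction versus DMSO.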

Assay [8] in a line: CCTE_Shafer_MEA_dev_active_electrodes_number: CCTE's Neural Network Formation Assay for Number of Active Electrodes, Shafer Lab (AID 2284040; active = hit-call score of the fitted dose curve at least 0.9, where 1 is the maximum;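 note: potency for loss of active electrodes versus DMSO so lower counts are hits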). An outline of the steps: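 Primary rat cortical neurons on 16-electrode MEA wells, exposed from day 0 through day 12 with compound renewed at DIV 5 and 9 feeds. Active electrodes (mean firing ≥5 spikes/min) counted at DIV 5, 7, 9, 12; trapezoidal AUC across days, loss-of-signal versus DMSO.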

Assay [9] can be described thus: CCTE_Shafer_MEA_dev_burst_rate: CCTE's Neural Network Formation Assay for Burst Rate, Shafer Lab (AID 2284042).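 For AC50: potency for loss of burst rate below DMSO control.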 Summed up: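 Rat primary cortical cultures on PEI/laminin MEA; compound from plating, re-dosed at DIV 5, 9 media change. Single-electrode bursts/recording length, well mean of active electrodes; AUC over DIV 5–12 recordings; loss-of-signal vs DMSO.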
Assay [10] in a line: CCTE_Shafer_MEA_dev_bursting_electrodes_number: CCTE's Neural Network Formation Assay for Number of Bursting Electrodes, Shafer Lab (AID 2284043; active = hit-call score of the fitted dose curve at least 0.9, where 1 is the maximum;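 note: potency is for loss of bursting electrodes relative to DMSO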). An outline of the steps:
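Primary rat cortical neurons plated on 16-electrode MEA wells, exposed from day 0 with compound renewed at DIV 5 and 9. Electrodes bursting ≥1 burst per 2 min counted on days 5, 7, 9 and 12; trapezoidal AUC across days, fitted for loss versus DMSO.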

The nature of assay [11]: CCTE_Shafer_MEA_dev_per_burst_interspike_interval: CCTE's Neural Network Formation Assay for Burst Interspike Interval, Shafer Lab (AID 2284044).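 For AC50: potency for a decrease of within-burst interspike interval below DMSO level.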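 Note: mean spike spacing inside bursts as AUC over recordings on days 5 7 9 12.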 An outline of the steps: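 Mean interspike interval within single-electrode bursts, averaged over bursting electrodes, from rat cortical cultures on MEA plates recorded on days 5, 7, 9 and 12. Continuous compound exposure from plating; trapezoidal AUC fitted downward relative to DMSO.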

Assay [12] can be described thus: CCTE_Shafer_MEA_dev_burst_duration_mean: CCTE's Neural Network Formation Assay for Mean Burst Duration, Shafer Lab (AID 2284045).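 For AC50: curve fitted for loss meaning shorter burst duration than DMSO.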 An outline of the steps:
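Primary rat cortical neurons on 48-well 16-electrode MEA plates, exposed from day 0 with renewal at DIV 5 and 9; spontaneous activity recorded on days 5, 7, 9, 12. Well-mean burst duration across bursting electrodes, collapsed as trapezoidal AUC; DMSO baseline.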

Assay [13] is described as follows: CCTE_Shafer_MEA_dev_interburst_interval_mean: CCTE's Neural Network Formation Assay for Mean Interburst Interval, Shafer Lab (AID 2284046).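 Note: well-mean interburst interval of bursting electrodes as AUC over four recording days; curve fitted for decrease in interburst interval relative to DMSO.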 An outline of the steps:
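Rat cortical neurons, 1.5 x 10^5 cells/well, 48-well MEA; compound from day 0 through DIV 12, media and treatment renewed DIV 5/9. Recordings DIV 5, 7, 9, 12; well-mean interburst interval → trapezoidal AUC, loss direction vs DMSO.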

Assay [14] in a line: CCTE_Shafer_MEA_dev_inter_network_spike_interval_mean: CCTE's Neural Network Formation Assay for Mean Inter-network Spike Interval, Shafer Lab (AID 2284047).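 For AC50: potency for a decrease in mean inter-network spike interval below DMSO.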 An outline of the steps:
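Primary rat cortical neurons on PEI-coated 48-well MEAs (16 electrodes/well) were exposed from plating day 0 to DIV 12, with dosing renewed at DIV 5 and 9. Recordings at DIV 5, 7, 9, 12 were collapsed by trapezoidal AUC, loss-of-signal fit vs DMSO.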

Assay [15] in a line: CCTE_Shafer_MEA_dev_network_spike_number: CCTE's Neural Network Formation Assay for Number of Network Spikes, Shafer Lab (AID 2284048).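 For AC50: fit as a loss of signal meaning fewer network spikes than DMSO.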 Summed up: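 Primary rat cortical neurons on PEI/laminin 48-well MEA plates, dosed from plating day 0 for 12 days, renewed at DIV 5 and 9. Network spike counts recorded DIV 5, 7, 9, 12, collapsed as trapezoidal AUC; DMSO baseline.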
A short description of assay [16]: CCTE_Shafer_MEA_dev_network_spike_peak: CCTE's Neural Network Formation Assay for Mean Number of Electrodes in Network Spike, Shafer Lab (AID 2284049).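 For AC50: fitted for loss of signal meaning fewer electrodes in network spikes than DMSO.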 An outline of the steps:
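Network-spike peak electrode count from recordings on days 5, 7, 9 and 12 was combined as trapezoidal area under the curve. Rat cortical cultures were treated continuously from plating, with compound renewed at each feed (DIV 5, 9); fits versus DMSO.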

The nature of assay [17]: CCTE_Shafer_MEA_dev_spike_duration_mean: CCTE's Neural Network Formation Assay for Mean Spike Duration, Shafer Lab (AID 2284051).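 For AC50: potency for a decrease in mean network spike duration versus DMSO.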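 Note: mean network spike duration pooled as area under curve over DIV 5 to 12 recordings.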 Summed up: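 Rat cortical primary cultures, 48-well MEA (16 electrodes/well); compound from plating, renewed DIV 5, 9. Network spike duration (AxIS adaptive detector) recorded DIV 5/7/9/12, combined as trapezoidal AUC; loss direction vs DMSO.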

The nature of assay [18]: CCTE_Shafer_MEA_dev_network_spike_duration_std: CCTE's Neural Network Formation Assay for Standard Deviation of Network Spike Duration, Shafer Lab (AID 2284052).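 Note: area under curve of spike duration SD across recording days 5 to 12; hits are decreases in network spike duration SD versus DMSO vehicle.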 Summed up: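 Rat cortical cultures, 1.5 x 10^5 cells/well, exposed continuously from plating to DIV 12 with media/compound renewal at DIV 5, 9. Spontaneous activity recorded DIV 5/7/9/12, AxIS adaptive spike detector; AUC across days; negative direction vs DMSO.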

The nature of assay [19]: CCTE_Shafer_MEA_dev_per_network_spike_spike_number_mean: CCTE's Neural Network Formation Assay for Mean Number of Spikes in a Network Spike, Shafer Lab (AID 2284053).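 For AC50: fitted as decrease in spikes per network spike relative to DMSO.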 An outline of the steps: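 Rat cortical primary cultures on 48-well MEA; compound from day 0, re-dosed with full media change DIV 5, 9. Recorded DIV 5, 7, 9, 12; spikes in 0.05 s window at network-spike peak ÷ total network spikes; AUC; loss vs DMSO.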

The nature of assay [20]: CCTE_Shafer_MEA_dev_per_network_spike_spike_percent: CCTE's Neural Network Formation Assay for Percent of Spikes in a Network Spike, Shafer Lab (AID 2284054). Summed up:
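Rat primary cortical neurons were grown on 48-well MEA plates (16 electrodes/well), exposed from plating day 0 through day 12, with treatment renewed on DIV 5 and 9. Percent of spikes within 0.05 s network-spike peaks was measured, summarised as AUC across days 5, 7, 9, 12.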

Where “and” joins values, the source holds several entries; their conditions need not be identical. Equal values may be shown once. Inconclusive results are not listed. Some compounds were tested as several samples or in several runs, with calls that do not always agree. Calls of active or inactive are those of the source. Rule for the calls, unless noted: active = hit-call score of the fitted dose curve at least 0.9, where 1 is the maximum; inactive = score below 0.9.

Chain of Estrogen receptor (Homo sapiens) (P03372 whole entry, looked up): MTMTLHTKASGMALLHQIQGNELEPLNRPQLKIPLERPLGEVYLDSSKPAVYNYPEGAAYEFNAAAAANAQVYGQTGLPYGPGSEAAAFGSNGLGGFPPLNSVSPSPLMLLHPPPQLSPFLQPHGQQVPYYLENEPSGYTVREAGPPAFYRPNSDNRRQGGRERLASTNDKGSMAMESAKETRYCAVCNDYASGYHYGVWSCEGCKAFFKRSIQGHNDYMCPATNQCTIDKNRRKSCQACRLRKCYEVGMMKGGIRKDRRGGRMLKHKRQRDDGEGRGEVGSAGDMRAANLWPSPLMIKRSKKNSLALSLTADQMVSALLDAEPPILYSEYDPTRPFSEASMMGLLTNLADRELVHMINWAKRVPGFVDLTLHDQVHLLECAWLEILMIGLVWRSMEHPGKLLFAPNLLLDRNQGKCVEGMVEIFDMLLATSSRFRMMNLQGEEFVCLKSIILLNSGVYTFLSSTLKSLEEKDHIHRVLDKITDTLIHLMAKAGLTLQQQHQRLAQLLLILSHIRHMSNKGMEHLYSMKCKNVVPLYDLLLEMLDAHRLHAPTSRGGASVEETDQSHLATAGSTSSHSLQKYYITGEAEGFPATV

Usually AC50 stands for the concentration giving half of the maximal activity seen. `CC(=O)OC/C=C(C)/C=C/C=C(C)/C=C/C1=C(C)CCCC1(C)C`: the outcome in assay [1], in assay [2] and in [3] was inactive. The AC50 in assay [4] is 52.6 µM (active); in [5] it was 37800 nM (active).

On to `CCCCCCCCCCCCN1CCOCC1`, for which the outcome in assay [1], in assay [2] and in assay [3] was inactive.

As to `C[C@]12CC[C@@H]3c4ccc(O)cc4CC[C@H]3[C@@H]1CC[C@@H]2O`, the compound was called inactive in assay [6], in assay [7], in assay [9], in [11], in assay [12] and in assay [13]. Also, the outcome in assay [14], in assay [15], in [16], in assay [17], in assay [18] and in assay [19] was inactive. In addition, in [20], the compound was classed as inactive. Further, the AC50 in assay [8] is 10 µM (active) and 13.5 µM (active); in [10], 10000 nM (active).

For `Cc1cccc(O)c1`, the compound was called inactive in assay [1], in assay [2] and in [3].

`C=CC(C)CCCC(C)(C)O` (centres undefined): the compound was called inactive in assay [1], in assay [2] and in assay [3].

On to `CC(=O)CC(=O)N(C)C`, for which the outcome in assay [1], in [2] and in assay [3] was inactive.

Consider `C=C(C)C(N)=O`, for which the compound was classed as inactive in [1], in assay [2] and in assay [3].

`CC(C)C(=O)c1ccccc1`: the compound was called inactive in assay [1], in assay [2] and in [3].

In the case of `CC/C(=C(\c1ccccc1)c1ccc(OCCN(C)C)cc1)c1ccccc1`, the AC50 in assay [6] is 32.9 nM (active); in assay [7], 1980 nM (active); in assay [8], 329 nM (active); in [9] it was 122 nM (active); in assay [10], 203 nM (active); in assay [11], 307 nM (active). Further, the AC50 is 30.4 nM (active) in assay [12]; 1030 nM (active) in assay [13]; 57.8 nM (active) in [14]; 1870 nM (active) in assay [15]; 209 nM (active) in assay [16]; 46.5 µM (active) and 46.3 µM (active) in assay [4]. The AC50 in assay [17] was 350 nM (active); in [18], 273 nM (active); in assay [19], 66.8 nM (active); in assay [20], 3890 nM (active); in assay [5], 84200 nM (active). The compound was called inactive in assay [5].

For the compound `OC[C@H]1O[C@@H](O[C@H]2[C@H](O)[C@@H](O)[C@H](O)O[C@@H]2CO)[C@H](O)[C@@H](O)[C@H]1O`, the outcome in assay [1], in assay [2] and in assay [3] was inactive.
